# Experimental data from PubChem BioAssay.
# What was measured:
# [1] = tested on: Human papillomavirus type 1a protein E7 (residues 44-93); test: HPV1a E7 fragment binders on microarrays, primary screen, biochemical, small-molecule microarray, residues 44-93, 635 nm fluorescence (AID 1108); conditions: small-molecule microarray binding, fluorescence 635 nm; higher = more signal;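 further: E7 fragment applied at 1 µg/mL in TBST for 1 h at 4 C; score combines spot fluorescence with its signal to noise ratio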
# [2] = modulators of HCV replicon luciferase signal, primary screen, HCV replication inhibitor project, Huh7 cells, luciferase reporter (AID 1109); conditions: 48 h, higher = more signal;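 further: huh7 hepatoma cells harbouring a luciferase neomycin HCV replicon reporter; luciferase luminescence as measure of HCV replicon replication; test concentration not given here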
# [3] = biological target: Left-right determination factor 2 (Homo sapiens) (UniProt O00292); test: LEFTY2 binders on small-molecule microarrays, primary screen, biochemical, small-molecule microarray, 635 nm fluorescence scan (AID 1110); conditions: LEFTY2 binding, higher = more signal
# [4] = biological target: Calmodulin-1 (Homo sapiens) (UniProt P0DP23); test: CALM1 binders on microarrays, EGTA buffer, profiling panel, biochemical, small-molecule microarray, Cy5-labelled CALM1 (AID 1111); conditions: Cy5-CALM1 binding fluorescence, higher = more signal;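 further: labelled calmodulin applied in Tris saline Tween buffer holding calcium plus EGTA and DTT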
# [5] = biological target: Calmodulin-1 (Homo sapiens) (UniProt P0DP23); test: calcium-bound CALM1 binders on microarrays, profiling panel, artefact control for SMM control-protein annotation, biochemical, small-molecule microarray, Cy5-labelled CALM1, plus calcium (AID 1112); conditions: Cy5-CALM1 binding fluorescence, higher = more signal;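 further: score merges spot fluorescence with signal to noise from triplicate slides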
# [6] = small-molecule microarray binders of probe aWnt5a, primary screen, biochemical, biotinylated probe, 635/667 nm fluorescence (AID 1113); conditions: higher = more signal;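 further: score merges 667 nm fluorescence intensity with signal-to-noise per printed feature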
# [7] = small-molecule microarray binders of probe aShh, primary screen, biochemical, biotinylated probe, 635/667 nm fluorescence (AID 1114); conditions: higher = more signal;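 further: probe is biotin-labelled aShh protein from a stem cell growth factor screen; measures binding of labelled protein to compounds printed on the slide; score merges feature fluorescence at 667 nm with signal-to-noise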
# [8] = small-molecule microarray binders of probe aNog, primary screen, biochemical, biotinylated probe, 635/667 nm fluorescence (AID 1115); conditions: higher = more signal;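 further: probe is biotinylated aNog protein used at 0.15 µg/mL for 1 h at 4 C; z-score combines 667 nm fluorescence of each spot with its signal to noise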
# [9] = biological target: Torsin-1A-interacting protein 1 (Homo sapiens) (UniProt Q5JTV8); test: LAP1 binders from COS7 cell lysate, primary screen, small-molecule microarray, 635/667 nm fluorescence (AID 1116); conditions: COS7-hLAP1 lysate binding, 635 nm fluorescence, higher = more signal
# [10] = biological target: Alpha-bungarotoxin (Bungarus multicinctus) (UniProt P60615); test: alpha-bungarotoxin binders on microarray, profiling panel, artefact control for SMM control protein annotation, biochemical, small-molecule microarray, Alexa647 label, 635/667 nm fluorescence (AID 1117); conditions: alpha-BTX-A647 binding fluorescence, higher = more signal
# Chain of Alpha-bungarotoxin (Bungarus multicinctus) (P60615 whole entry, looked up): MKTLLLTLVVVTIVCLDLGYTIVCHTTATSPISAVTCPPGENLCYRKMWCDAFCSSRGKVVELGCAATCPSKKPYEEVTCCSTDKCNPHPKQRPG
# Chain of Left-right determination factor 2 (Homo sapiens) (O00292 whole entry, looked up): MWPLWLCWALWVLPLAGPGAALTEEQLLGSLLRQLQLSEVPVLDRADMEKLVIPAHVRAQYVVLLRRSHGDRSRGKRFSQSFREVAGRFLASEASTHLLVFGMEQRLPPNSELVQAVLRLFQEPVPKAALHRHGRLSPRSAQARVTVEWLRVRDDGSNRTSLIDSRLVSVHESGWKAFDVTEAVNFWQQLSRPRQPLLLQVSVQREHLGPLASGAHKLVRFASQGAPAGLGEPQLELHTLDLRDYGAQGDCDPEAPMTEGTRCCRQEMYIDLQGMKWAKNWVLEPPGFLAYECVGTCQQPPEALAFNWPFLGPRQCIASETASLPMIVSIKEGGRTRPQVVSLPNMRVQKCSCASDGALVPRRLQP
# Chain of Torsin-1A-interacting protein 1 (Homo sapiens) (Q5JTV8 whole entry, looked up): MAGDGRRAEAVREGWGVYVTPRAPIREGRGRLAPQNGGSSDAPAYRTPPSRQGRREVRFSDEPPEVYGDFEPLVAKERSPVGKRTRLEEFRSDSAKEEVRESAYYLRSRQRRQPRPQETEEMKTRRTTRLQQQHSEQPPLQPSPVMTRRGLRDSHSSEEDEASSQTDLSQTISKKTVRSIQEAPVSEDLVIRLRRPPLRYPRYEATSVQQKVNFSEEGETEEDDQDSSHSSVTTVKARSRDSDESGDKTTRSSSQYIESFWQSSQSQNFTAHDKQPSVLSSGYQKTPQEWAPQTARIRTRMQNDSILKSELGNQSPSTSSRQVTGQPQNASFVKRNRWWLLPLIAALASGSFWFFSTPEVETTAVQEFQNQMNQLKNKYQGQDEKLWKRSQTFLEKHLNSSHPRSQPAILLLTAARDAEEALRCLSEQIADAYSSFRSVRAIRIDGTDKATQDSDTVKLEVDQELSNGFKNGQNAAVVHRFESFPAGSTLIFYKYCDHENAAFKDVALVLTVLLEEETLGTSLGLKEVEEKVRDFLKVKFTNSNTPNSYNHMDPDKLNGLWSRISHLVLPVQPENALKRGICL
SMILES,composite z-score [1],z-score [2],composite z-score [3],composite z-score [4],composite z-score [5],composite z-score [6],composite z-score [7],composite z-score [8],composite z-score [9],composite z-score [10]
[N-]=[N+]=NCc1ccccc1C[C@]1(C(=O)NCC(O)CO)N=C(c2ccc(OCCCO)cc2)O[C@H]1c1ccccc1N=[N+]=[N-] (stereo not given in full),1.38,-1.47,-1.22,1.03,1.04,0.0633,0.14,1.18,1.4,1.75
COc1ccc(C#Cc2ccc3c(c2)[C@]2(C(=O)N3)[C@H](C(=O)NC[C@H](O)c3ccccc3)[C@H]3C(=O)O[C@H](c4ccccc4)[C@H](c4ccccc4)N3[C@@H]2c2ccccc2OCCO)cc1,0.272,-2.86,0.5,1.08,0.243,0.0229,0.232,0.325,0.967,1.22
C=CCC(OC(C)=O)[C@@H]1[C@@H](N(Cc2ccc(-c3cccc(C(F)(F)F)c3)o2)C(=O)c2ccc(C)cc2)c2cc(OCCCO)ccc2N1C(=O)c1ccc(-c2ccccc2)cc1 (stereo not given in full),-0.734,-0.094,-0.0524,-0.201,-0.147,-0.124,-0.16,-0.363,-0.178,-0.286
CCCNC(=O)[C@@H]1c2ccccc2C(=O)N(Cc2ccccc2)[C@H]1c1ccc(CO)cc1,0.656,-0.481,-0.595,-0.0977,-1.35,-0.152,-0.138,-0.216,0.142,0.918
COCCOC(=O)N1C(=O)[C@@]2(c3cc(C#CCNC(N)=O)ccc31)[C@H](C(=O)N1CCc3cc(OC)c(OC)cc3C1)[C@H]1C(=O)O[C@H](c3ccccc3)[C@H](c3ccccc3)N1[C@@H]2c1ccc(OCCO)cc1,0.581,-0.45,0.556,0.432,-0.178,-0.0236,0.0637,-0.794,0.5,0.399
CCN(CC)c1ccc(N2CC=CC34O[C@@H]5/C=C\CCCOC(=O)C5[C@H]3C(=O)N(C(CO)C(C)C)[C@@H]4C2=O)cc1 (stereo not given in full),-0.22,-0.132,-0.393,-0.956,-1.15,-0.0758,-0.221,-0.164,-0.0861,-0.692
CN(C)C(=O)[C@]1(CCC(=O)OC(C)(C)C)N=C(c2ccc(OCCCO)cc2)O[C@@H]1c1ccccc1N=[N+]=[N-],1.54,0.929,-0.12,1.22,0.463,0.173,0.14,1.02,2.07,1.36
O=C(O)[C@@]1(Cc2ccccc2)N=C(c2ccc(OCCCO)cc2)O[C@H]1c1ccccc1,0.843,-0.0284,-1.13,0.102,1.07,-0.0179,0.216,0.966,-0.514,1.07
CCCCC=C[C@@H](NC(=O)c1ccc(C(=O)OC)cc1)c1ccccc1,1.1,-1.36,0.107,0.168,-0.128,-0.15,0.0711,0.122,0.0279,0.926
C=CCOC(=O)[C@H]1[C@@H]2C(=O)O[C@@H](c3ccccc3)[C@@H](c3ccccc3)N2[C@@H](c2ccc(OCCOC(=O)[C@@H]3C[C@@H]4C(=O)N5CCC[C@H]5C(=O)N4[C@@H]3c3ccc(O)cc3)cc2)[C@]12C(=O)Nc1ccccc12,1.4,-1.81,0.677,0.823,0.0257,-0.1,0.0121,-0.467,0.808,1.18
C=CCNC(=O)[C@@H]1[C@H]2C(=O)O[C@H](c3ccccc3)[C@H](c3ccccc3)N2[C@H](c2ccc(O)cc2)[C@@]12C(=O)N(C(=O)OCCOC)c1ccccc12,1.2,-1.43,-0.211,0.922,-0.42,-0.0478,-0.0904,0.215,1.12,2.27
O=C(CS)NCCCCCCNC(=O)[C@H]1C[C@H]2C(=O)N3CCC[C@H]3C(=O)N2[C@H]1c1cccc(OCCO)c1,1.36,-0.36,0.36,0.803,0.0685,-0.0236,0.251,-0.353,0.557,0.383
COc1ccc(C(O)C2C=CC3C(=O)N(c4ccccc4)C(=O)C3N2Nc2ccc([N+](=O)[O-])cc2)cc1OCc1ccccc1 (stereo not given),0.664,0.872,0.0921,0.804,0.584,1,0.504,2.27,0.979,1.27
COCCOC(=O)N1C(=O)[C@@]2(c3cc(C#CCCO)ccc31)[C@H](c1ccc(O)cc1)N1[C@H](c3ccccc3)[C@H](c3ccccc3)OC(=O)[C@H]1[C@@H]2C(N)=O,-0.0809,-0.016,-0.597,-0.523,0.456,-0.0118,0.0611,0.0157,0.393,0.755
CN(C)C(=O)[C@@]1(CCC(=O)OC(C)(C)C)N=C(c2ccc(OCCCO)cc2)O[C@H]1c1ccccc1,1.49,-1.01,-0.964,1.03,1,0.0733,0.357,0.546,1.41,0.575
O=C1OCCC=C[C@H]2OC34C=CCN(Cc5ccccc5)C(=O)[C@H]3N(CCCCCO)C(=O)[C@@H]4C12 (stereo not given in full),1.1,-0.481,-1.24,-0.565,0.13,-0.091,-0.154,-0.177,1.95,-1.06
CCCCCN1CC=CC23O[C@@H]4/C=C\CCCOC(=O)C4[C@H]2C(=O)N(CCCCCCO)[C@@H]3C1=O (stereo not given in full),-0.0348,-0.857,-0.545,-0.758,-0.0227,-0.154,-0.0035,-0.237,1.09,-0.752

SMILES,composite z-score [1],z-score [2],composite z-score [3],composite z-score [4],composite z-score [5],composite z-score [6],composite z-score [7],composite z-score [8],composite z-score [9],composite z-score [10]
CCCCC(CC)C(O)C1C=CC2C(=O)N(c3ccccc3)C(=O)C2N1Nc1ccccc1 (stereo not given),1.33,-1.71,-0.354,1.25,0.831,0.173,0.108,-0.259,0.886,1.1
O=C1O[C@H](c2ccccc2)[C@H](c2ccccc2)N2[C@H]1[C@@H](C(=O)NC[C@H](O)c1ccccc1)[C@]1(C(=O)Nc3ccc(C#CCCO)cc31)[C@H]2c1ccc(O)cc1,-0.453,-1.07,-0.47,-0.6,-0.158,-0.202,0.0469,-0.0725,0.0234,-1.61
CCOC(=O)C[C@H]1[C@H](OC(=O)Cc2ccc3c(c2)OCO3)[C@@H](NC(=O)C2CCCCC2)c2cc(OCCCO)ccc2N1C(=O)Cc1ccc(OC)cc1,1.21,-1.39,0.341,0.0855,-0.629,-0.001,-0.0626,-0.543,-0.0511,0.199
O=C1OCCC=C[C@H]2OC34C=CCN(Cc5ccccc5)C(=O)[C@H]3N(CCCCCCO)C(=O)[C@@H]4C12 (stereo not given in full),1.04,-0.422,-1.06,-0.214,0.232,-0.343,-0.233,-0.402,0.366,-0.63
COCCOC(=O)N1C(=O)[C@@]2(c3cc(C#CC4=CCCCC4)ccc31)[C@H](C(=O)N1CCc3cc(OC)c(OC)cc3C1)[C@H]1C(=O)O[C@H](c3ccccc3)[C@H](c3ccccc3)N1[C@@H]2c1ccccc1OCCO,0.899,-1.35,0.546,0.805,0.512,-0.107,-0.153,0.365,0.261,0.917
CCOc1cc(C(O)C2C=CC3C(=O)N(c4ccccc4)C(=O)C3N2Nc2ccc([N+](=O)[O-])cc2)ccc1O (stereo not given),0.532,-0.31,0.173,-0.085,-0.255,-0.0165,-0.0849,-0.489,0.0762,0.0502
COc1cc2c(cc1OC)CN(C(=O)[C@@H]1[C@H]3C(=O)O[C@H](c4ccccc4)[C@H](c4ccccc4)N3[C@H](c3ccccc3OCCO)[C@@]13C(=O)Nc1ccc(C#CCNC(N)=O)cc13)CC2,0.644,-1.01,0.17,1.36,0.478,0.0744,0.155,1.12,1.29,1.9
CC(=O)NCCCC[C@@H]1NC(=O)[C@H]2C[C@@H](C(=O)NCCCCCC[N+](C)(C)C)[C@@H](c3cccc(OCCO)c3)N2C1=O,1.1,-0.0914,1.02,0.0227,-0.34,-0.0792,-0.0709,0.019,0.595,2.04
COc1c(C)cc(-c2cc3c(c(-c4ccc(Oc5ccccc5)cc4)n2)[Si](C(C)C)(C(C)C)OC3)cc1C,-0.0076,-0.382,-0.0065,0.354,0.777,-0.0721,-0.138,-0.111,-0.0839,0.327
CC(=O)Nc1cc(Br)ccc1C(=O)O,0.688,-0.0912,-0.229,0.908,0.762,-0.096,0.0556,-0.122,-0.134,0.424
CC(=O)C1=CCC(c2ccccc2)N(S(=O)(=O)c2ccc(C)cc2)C1 (stereo not given),1.41,-0.975,0.034,-0.105,-0.163,-0.0758,0.156,0.471,1.28,0.19
C=CC[C@@H](OC(=O)Nc1ccc(OC)cc1)c1ccc(O)c2ccccc12,0.94,-3.47,1.07,0.0871,-0.738,-0.0006,-0.154,-0.139,0.3,0.824
O=C1C[C@@](C(=O)NC2CC2)(c2ccc([N+](=O)[O-])cc2)[C@@H](c2ccc(CO)cc2)N1CC12CC3CC(CC(C3)C1)C2,0.869,-2.39,-0.523,0.557,-0.0787,-0.0751,-0.147,0.11,0.471,0.601
Cc1ccc([C@H]2C(C(=O)O)=C[C@@H](C)N2S(=O)(=O)c2ccc(C)cc2)cc1,0.801,0.537,-0.942,1,0.0248,-0.0478,0.0062,-0.0827,0.917,1.57
Cc1c(NC(=O)CC#N)c(=O)n(-c2ccccc2)n1C,0.371,-0.27,0.364,0.121,-0.235,-0.0944,0.253,-0.434,0.292,1.08
CS(=O)(=O)CCOC(=O)C1=CC(c2ccc(CO)cc2)=CC(C2CC2)N(Cc2cc3c(cc2Br)OCO3)C=C1C(=O)OCCS(C)(=O)=O (stereo not given),1.41,-2.3,0.462,1.38,0.23,-0.0124,0.171,0.446,1.18,1.77
COCCOC(=O)N1C(=O)[C@@]2(c3cc(C#CCC(C(=O)OC)C(=O)OC)ccc31)[C@H](C(=O)N1CCCCCCC1)[C@H]1C(=O)O[C@H](c3ccccc3)[C@H](c3ccccc3)N1[C@@H]2c1ccc(OCCO)cc1,1.49,-0.981,1.33,2.48,1.67,1.21,1.19,3.01,4.31,3.31
